# Laboratory results as given in PubChem BioAssay AID1345085 (National Center for Advancing Translational Sciences (NCATS), 2018).
# Results filed as inconclusive are left out. A number with no mark means an inactive call. The source made the active and inactive calls. Calls follow the shape of the dose curve; as a rule, active = well fitted cell-killing curve with a large enough effect; inconclusive = small, poorly fitted or top-dose-only effect, or effect the other way; inactive = no such curve, though single readings can be large or run the other way.
# Test system: SW626
# Assay: Confirmatory qHTS for gynecologic anti-cancer compounds from libraries of approved drugs and bioactive compounds; also: nearly all actives have a fitted effect of over 55% in size
# Details: gynecologic cancer cell panel viability, ATPlite luminescence, 48 h; series mostly up to 57.6 µM
# Outline: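 ATP-based luminescent viability (ATPlite) after 48 h drug treatment at 37 °C, 5% CO2, across 57.5 uM–0.977 nM in 1:3 steps. Cells seeded at 1,000 per well 16 h beforehand; IC50 values computed, HEK 293T as selectivity control.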
# % is scaled to controls: 0 for no effect and ±100 for the full control effect; potency is read from the fitted curve at half-maximal effect.
Structure (SMILES),Potency,"activity change, negative = viability loss"
Cc1ccc(C(=O)Nc2ccc(CN3CCN(C)CC3)c(C(F)(F)F)c2)cc1C#Cc1cnc2cccnn12,21.7 µM (active),
Cc1cnc(Nc2ccc(F)cc2Cl)nc1-c1c[nH]c(C(=O)NC(CO)c2cccc(Cl)c2)c1 (centres undefined),inactive,
CN(C)CCC(CSc1ccccc1)Nc1ccc(S(=O)(=O)NC(=O)c2ccc(N3CCN(Cc4ccccc4-c4ccc(Cl)cc4)CC3)cc2)cc1[N+](=O)[O-] (centres undefined),7.69 µM (active),
CC[C@H](Nc1ncnc2nc[nH]c12)c1nc2cccc(F)c2c(=O)n1-c1ccccc1,,-5.07% [at 10.7 µM]
